Data published in paper PMC4336329 (PLoS ONE, 2015).
Hit rate of the full screen: of about 310,000 compounds, about 2,200 (0.71%) showed an effect of 50% or more. Effects have a minus sign here. What follows is part of a selection rich in strong results, with near analogues and random picks from the rest.

target: human ether-à-go-go-related gene (hERG) potassium channel (human, UniProt Q12809); test: primary screen, population patch clamp on CHO cells stably expressing hERG; higher = less effect of the substance
Sequence (Q12809 whole entry, looked up): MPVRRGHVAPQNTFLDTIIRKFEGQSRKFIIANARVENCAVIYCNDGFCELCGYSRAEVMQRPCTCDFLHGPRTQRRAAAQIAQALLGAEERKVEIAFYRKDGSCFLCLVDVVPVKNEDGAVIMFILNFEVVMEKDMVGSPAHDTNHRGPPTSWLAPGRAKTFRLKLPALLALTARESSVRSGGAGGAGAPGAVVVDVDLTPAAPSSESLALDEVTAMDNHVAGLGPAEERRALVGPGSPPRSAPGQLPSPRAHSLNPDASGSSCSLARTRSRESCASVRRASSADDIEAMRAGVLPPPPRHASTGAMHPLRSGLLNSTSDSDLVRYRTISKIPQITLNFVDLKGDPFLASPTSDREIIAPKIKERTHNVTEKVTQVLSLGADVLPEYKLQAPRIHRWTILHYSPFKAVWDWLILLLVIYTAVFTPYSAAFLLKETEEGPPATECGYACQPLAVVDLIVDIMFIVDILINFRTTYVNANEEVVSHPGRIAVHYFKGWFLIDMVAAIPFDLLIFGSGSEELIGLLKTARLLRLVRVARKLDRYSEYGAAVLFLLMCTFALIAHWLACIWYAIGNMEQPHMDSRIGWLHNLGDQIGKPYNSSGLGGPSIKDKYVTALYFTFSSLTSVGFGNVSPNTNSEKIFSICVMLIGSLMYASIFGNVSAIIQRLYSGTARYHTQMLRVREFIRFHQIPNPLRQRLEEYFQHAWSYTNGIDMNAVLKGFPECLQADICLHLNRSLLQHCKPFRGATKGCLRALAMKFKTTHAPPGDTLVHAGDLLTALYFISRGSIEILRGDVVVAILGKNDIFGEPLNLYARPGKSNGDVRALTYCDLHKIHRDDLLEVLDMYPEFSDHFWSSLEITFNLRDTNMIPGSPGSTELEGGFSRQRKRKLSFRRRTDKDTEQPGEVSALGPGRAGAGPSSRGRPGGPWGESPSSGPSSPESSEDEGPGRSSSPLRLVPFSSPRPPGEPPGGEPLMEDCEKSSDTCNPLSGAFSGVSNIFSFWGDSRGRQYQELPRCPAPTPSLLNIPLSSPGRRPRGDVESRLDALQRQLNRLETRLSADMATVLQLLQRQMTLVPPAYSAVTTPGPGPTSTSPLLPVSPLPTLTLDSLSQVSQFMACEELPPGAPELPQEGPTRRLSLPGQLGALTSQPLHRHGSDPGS

SMILES	hERG current change (%, negative = inhibition) at 1uM [%]
CCn1c(/C=C/N(C(C)=O)c2ccccc2)[n+](CCCS(=O)(=O)[O-])c2cc(Cl)c(Cl)cc21	10.6
Cc1ccc(Cn2c(SCCN3CCOCC3)nc3c2c(=O)n(C)c(=O)n3C)cc1	-6.9
Cc1cc(C)c(CN2CCC(n3nccc3NC(=O)C3CCCC3)CC2)cc1C	-26.4
CCCc1cc(=O)n2[nH]c(NCc3c(F)cccc3Cl)nc2n1	12.7
Cc1cccc(-n2nc([N+](=O)[O-])c(=NC3CCN(Cc4ccccc4)CC3)n2O)c1	-55.4
O=C(/C=C/c1ccc(F)cc1)Nc1cc(S(=O)(=O)N2CCOCC2)ccc1N1CCCC1	-60.3
CCC(=O)Nc1nnc(-c2ccco2)o1	2.56
O=C(c1ccco1)N1CCN(C(=O)c2ccc(-c3cccc(C(F)(F)F)c3)o2)CC1	-63.5
CC(C)C[C@@H](C(=O)NC1CCN(Cc2ccccc2)CC1)N1C(=O)N2CCc3c([nH]c4ccccc34)[C@@]2(C)C1=O	-12.1
Cl.O=C(NCCN1CCOCC1)c1ccc(Cl)c(S(=O)(=O)N2CCCCCC2)c1	-10.3
NC(=O)c1nsc(C(=O)N(CC(=O)NCc2ccco2)c2ccccc2F)c1N	1.03
Nc1c(-c2ccccc2)nc(Cl)nc1-c1ccccc1	13.2
Cc1ccc2c(c1)N(C(=O)CCC(=O)NCc1cccnc1)CCO2	-4.63
CCOC(=O)C1CCN(C(=O)C2CCN(C(=O)c3ccc([N+](=O)[O-])cc3)CC2)CC1	-28.2
O=C(CCOc1ccccc1)Nc1ccnn1C1CCN(Cc2ccc(O)cc2)CC1	-3.76
COC(=O)c1cc2ccsc2n1CC(=O)Nc1ccc(N(C)C)cc1	5.25
CCOc1cc(C)ccc1OCc1nnc(SCC(=O)c2cccc([N+](=O)[O-])c2)n1CC	-1.84
CC(CCc1ccc(O)cc1)NCCC(c1ccccc1)c1ccccc1 (centres unmarked)	-84.2
Cl.OC(COc1ccc(Cl)cc1)CN1CCCCC1 (centres unmarked)	-29.8

SMILES	hERG current change (%, negative = inhibition) at 1uM [%]
Cc1cccc(-c2c3c(=O)n(C)c(=O)n(C)c3cn2-c2ccc(O)cc2)c1	13.8
O=C(COC(=O)C12CC3CC(CC(O)(C3)C1)C2)Nc1ccc(Cl)cc1F	-1.56
Cc1ccccc1CSc1nnc(-c2ccccn2)n1C	10.8
Cc1ccc(NC(=O)c2ccc(CSc3nnc(C)s3)cc2)c(C)c1	9.08
O=C(Nc1ccccc1)c1nccn1Cc1ccc(F)cc1	11.3
O=C1CCCCCCC1Sc1ccccc1[N+](=O)[O-] (centres unmarked)	3.82
O=C(c1cccc(S(=O)(=O)N2CCOCC2)c1)N(Cc1ccco1)Cc1cccs1	-6.4
CCN(CC)c1ccc(NC(=O)CN2CCN(CC(=O)Nc3ccccc3OC)CC2)cc1	-0.407
COc1ccc(CN2CCN(Cc3ccc(C(F)(F)F)cc3)CC2)cc1.O=C(O)C(=O)O	-24.5
Cl.O.O=c1c2ccccc2nc2n1CC/C2=C/N1CCN(c2cccc(C(F)(F)F)c2)CC1	5.54
O=C(CCN1CCN(c2ccccc2)CC1)Nc1ccccc1F	14.5
CCCCn1c(=N)n(CC(O)COc2cccc(C)c2)c2ccccc21.Cl (centres unmarked)	-59.8
Cc1ccc(CNS(=O)(=O)c2ccc3c(c2)N(C)CCO3)cc1	17.8
O=C(CSc1nnc(COc2ccccc2)o1)NC1CC2CCC1C2 (centres unmarked)	14.8
Cn1cc(Cl)c(-c2n[nH]c(=S)n2-c2ccccc2)n1	14
CC1CCN(C(CNS(=O)(=O)c2ccccc2)c2ccccc2)CC1 (centres unmarked)	3.61
COc1ccc(CNC(=O)C2CC(c3cccc([N+](=O)[O-])c3)=NO2)cc1 (centres unmarked)	5.46
O=C(Oc1ccc(C(=S)N2CCOCC2)cc1)c1ccccc1[N+](=O)[O-]	21.2
OC1(c2ccc(Cl)cc2)CCN(Cc2c[nH]c3ccccc23)CC1	-27.6

SMILES	hERG current change (%, negative = inhibition) at 1uM [%]
Cc1cc(N2CCN(c3ccc(C(F)(F)F)cc3[N+](=O)[O-])CC2)c2ccccc2n1	-64.2
COc1ccc(-n2cnnc2SCC(=O)Nc2nc(C)c(Cl)cc2Cl)cc1	-8.71
C(=N\n1cnnc1)/c1cccs1	5.5
CCn1c(CCc2ccccc2)nnc1SCC(N)=O	13.3
O=[N+]([O-])c1ccc(OCC(O)CNCCNc2nccc(C(F)(F)F)n2)cc1 (centres unmarked)	-77.9
Cc1cccn2c(=O)c3cc(C(=O)NC4CCCCC4)c(=N)n(Cc4ccc(F)cc4)c3nc12	-16
COCC(=O)N(Cc1cc2cc(C)ccc2[nH]c1=O)c1ccc(C)c(C)c1	16.4
COc1ccc(Nc2nnc(C)c3ccccc23)cc1C(N)=O	16.1
Cl.Nc1cc(F)ccc1N1CCCCCC1	12.7
O=C(/C=C/c1ccccc1)NC(=S)Nc1ncccn1	14.1
CC1(c2ccccc2)CC(C)(C)N2C(=O)C3(C(C#N)=C(N)Oc4cc(O)ccc43)c3cccc1c32 (centres unmarked)	6.18
Cc1ccc(CCNC(=O)c2ccc3nc4ccccc4c(=O)n3c2)cc1	14.3
COc1ccc(C(=O)N2CCN(Cc3ccccc3)CC2)cc1[N+](=O)[O-]	-22.3
CCc1ccc(N(CC(=O)Nc2ccccc2C(=O)N2CCOCC2)S(C)(=O)=O)cc1	8.28
O=C(Nc1ccnn1C1CCN(C/C=C/c2ccccc2)CC1)c1ccccc1	-64.4
O=C1C2CCCN2C(=O)N1CCCCN1CCN(c2ccc(F)cc2)CC1 (centres unmarked)	-10
COc1nnc(-c2ccc(C)c(S(=O)(=O)N(C)C)c2)c2ccccc12	-53.6
CN1CCC(=NOc2ccc([N+](=O)[O-])cc2)CC1	-56
